Screens as filed in PubChem.
Rows were chosen to be rich in hits. Some 11% of all compounds tested hit in one or more screens of this group.
L3MBTL1 inh: L3MBTL1 (human) inhibition. 0.66% of 230,000 active. AID 485360. Potency, µM (highest dose often 57.1 µM), for inactives: top-dose activity, negative = inhibition, most hits filed as inhibitors. AlphaScreen L3MBTL1–H3K9me1 peptide binding; note: % is set by controls: 0 for no effect and ±100 for the full control effect; nearly all actives have a fitted effect of over 60% in size
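L3MBTL1 50 nM + b-AHA-H3(1-15)K9me1 75 nM, 30 min RT; compound added, 30 min RT; streptavidin donor/Ni-chelate acceptor beads 10 ug/mL each final, 30 min RT dark; AlphaScreen read.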
HP1b binding inh: HP1-beta chromodomain-methylated histone interaction inhibition | 0.56% of 390,000 active | Potency, µM (highest dose often 114 µM), inactives show top-dose activity change, negative = inhibition, usual class: inhibitors | P83916 | AlphaScreen HP1-beta / biotin-H3K9me3 peptide binding; note: nearly all actives have a fitted effect of over 70% in size
Target sequence (P83916 whole entry, looked up): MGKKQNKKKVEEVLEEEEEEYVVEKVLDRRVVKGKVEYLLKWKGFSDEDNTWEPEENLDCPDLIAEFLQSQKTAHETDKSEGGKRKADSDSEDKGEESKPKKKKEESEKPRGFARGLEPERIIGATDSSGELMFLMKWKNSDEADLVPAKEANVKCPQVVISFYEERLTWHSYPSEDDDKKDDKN
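Compound inhibition of the preformed complex between 50 nM HP1-beta and 50 nM biotinylated H3K9me3 peptide was read by AlphaScreen. Buffer was PBS pH 7.4 with 0.01% Tween-20. Incubations ran 30 min at room temperature, with 10 ug/mL donor/acceptor beads.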
G9a block: blocks human histone lysine methyltransferase G9a | Potency, µM (titrated, usually from 102 µM), without a hit: at the highest dose activity, negative = inhibition, hits mostly inhibitors | 8.8% of 350,000 active | Q96KQ7 | G9a H3K9 monomethylation, AlphaScreen, 2 h; note: % is set by controls: 0 for no effect and ±100 for the full control effect; nearly all actives have a fitted effect of over 75% in size
Target sequence (Q96KQ7 913-1193 limits assumed): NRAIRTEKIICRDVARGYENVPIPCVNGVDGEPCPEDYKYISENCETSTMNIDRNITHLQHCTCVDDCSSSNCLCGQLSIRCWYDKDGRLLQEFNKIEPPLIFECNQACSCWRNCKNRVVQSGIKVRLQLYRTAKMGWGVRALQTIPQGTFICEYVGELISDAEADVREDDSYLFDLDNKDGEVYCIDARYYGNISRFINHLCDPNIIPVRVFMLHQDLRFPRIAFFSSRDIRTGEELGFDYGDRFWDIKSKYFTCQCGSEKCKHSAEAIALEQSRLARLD
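Enzyme 20 nM + cpd, 15 min RT; add b-H3K9 pep 500 nM / SAM 20 uM; 2 h RT; anti-H3K9me1 Ab 0.5 ug/mL + SA donor / anti-rabbit acceptor beads 20 ug/mL each, 10 min; AlphaScreen read.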
BAZ2B inh: blocks human BAZ2B; Q9UIF8; AlphaScreen BAZ2B-H3K14Ac peptide displacement; Potency, µM (doses to about 114 µM), inactives show at the top dose activity change, negative = inhibition, most hits filed as inhibitors; 4.4% of 360,000 active; note: % is set by controls: 0 for no effect and ±100 for the full control effect; nearly all actives have a fitted effect of over 60% in size
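Multi-concentration screen (max 110 uM) measuring displacement of acetylated histone H3 peptide from BAZ2B by AlphaScreen, using 50 nM protein, 50 nM peptide and 10 ug/mL streptavidin donor plus Ni-chelate acceptor beads.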
JMJD2A Tudor: inhibitors of human JMJD2A Tudor domain; AlphaScreen JMJD2A-Tudor / H3K4me3 peptide binding; O75164; Potency, µM (titrated, usually from 114 µM), for inactives: top-dose activity change, negative = inhibition, hits mostly inhibitors; 4.4% of 390,000 active; AID 504339; note: % is set by controls: 0 for no effect and ±100 for the full control effect; nearly all actives have a fitted effect of over 50% in size
The depositor's hits bear a star; ? = inconclusive; . = no result given; [ ] = dose if it differs, or a comment. Calls come from the whole dose curve; as a rule, active = well fitted inhibition curve with a large enough effect; inconclusive = small, poorly fitted or top-dose-only effect; inactive = no such curve, though single readings can be large or run the other way. Potency is the fitted concentration of half-maximal effect.

SMILES | L3MBTL1 inh | HP1b binding inh | G9a block | BAZ2B inh | JMJD2A Tudor
COCCN(C(=O)COC(=O)Cc1cccc2ccccc12)c1c(N)n(Cc2ccccc2)c(=O)[nH]c1=O | . | 2.0% | . | -5.4% | -19.9%
Cc1cccc(N2C(=O)CC(N3CCOCC3)C2=O)c1 (stereo not given) | . | 51.2% | -17.6%[59 µM] | 0.6% | -2.5%
CC1Cc2ccccc2N1S(=O)(=O)c1nnc(NC(=O)c2cccc(F)c2)s1 (stereo not given) | . | -9.8% | -9.5%[59 µM] | -8.9% | -28.6%
CC(C)Oc1ccc(CNC(=O)c2ccc3nc(Cc4ccccc4)oc3c2)cc1 | . | 22.0%[57 µM] | -3.0%[59 µM] | 0.2% | -7.7%
O=S(=O)(c1ccc(F)cc1)N1CCN(c2nc(-c3ccc(F)cc3)nc3cc(Cl)ccc23)CC1 | . | 26.7% | . | . | -9.6%
Cc1ccc(S(=O)(=O)NN2C(=O)/C(=C/c3ccccn3)SC2=S)cc1 | -9.2% | -4.3% | 39.8µM* | -37.4% | -34.2%
COc1cccc(-c2nnc3n2N=C(c2c(OC)cccc2OC)CS3)c1 | . | . | . | . | -18.6%
O=c1cc(-c2ccccc2)c2c(O)cc(O)cc2o1 | 5.1%[2.29 µM] | 23.8% | 8.7%[0.501 µM] | -37.4% | -10.3%
COc1ccc(N2CCN(c3ncnc4scc(-c5ccc(F)cc5)c34)CC2)cc1 | . | ? | 10µM* | 7.94µM* | 22.4µM*
Cc1ccccc1OC(=O)n1c(=S)oc2cc(Cl)ccc21 | . | -2.6% | 1.12µM* | 11.6% | 35.5µM*
COc1ccc(Nc2nccc(-c3cccc(N)c3)n2)cc1 | . | -8.8% | -23.2% | 56.2µM* | -35.1%
C=CCNCCCCOc1ccccc1-c1ccccc1 | 4.8% | 12.8% | -1.5%[59 µM] | 3.6% | 1.7%
CC(C)N1CCc2c(sc(NC(=O)c3cc4cc([N+](=O)[O-])ccc4s3)c2C(N)=O)C1 | -21.0% | ? | 39.8µM* | 39.8µM* | ?
O/N=C\c1cccn1-c1ccc(Br)cc1 | . | -33.4% | ? | ? | 79.4µM*
CC(=O)NC(=O)Nc1sc(=S)n(C)c1C | 3.1% | 14.6% | ? | -3.3% | -13.6%
CCOC(=O)c1cc2c(=Cc3ccc(N(C)C)cc3)c3ccccc3n2[n+]1C | . | 50.1µM* | . | . | 25.1µM*
ON1C(c2ccc(Cl)cc2Cl)N(O)[C@H]2CCCC[C@H]21 (stereo not given in full) | 1.4% | 27.1% | 50.1µM* | -2.9% | -10.3%
Fc1ccccc1N1CCN(c2ncnc3onc(-c4cccc(Cl)c4)c23)CC1 | . | 55.3% | -1.0%[59 µM] | -0.4% | -4.6%
CCc1nc(Nc2ccccc2F)c2oc3ccccc3c2n1 | . | 35.4% | 50.1µM* | 56.2µM* | -3.5%
COCCCN1C(=O)C(=O)/C(=C(/O)c2ccc(OC(C)C)cc2)C1c1ccc(O)c(OC)c1 (stereo not given) | 1.5% | -7.4% | 56.2µM* | 6.9% | 50.1µM*
CN(C)Cc1ccccc1Sc1ccc2c(c1)CCCC2 | . | ? | . | . | 0.631µM*
COc1cccc(NC(=O)C(=O)NCC(c2cccnc2)N2CCN(c3ccccc3)CC2)c1 (stereo not given) | . | 43.3% | -18.2%[59 µM] | ? | -17.1%
c1ccc(Sc2ncccn2)nc1 | 7.0% | 17.2% | 31.6µM* | -2.3% | -8.9%
COc1ccc(N2C(=O)CCC(C(=O)N3CCCCC3)C2c2ccc(OC)c(OC)c2)cc1 (stereo not given) | 8.1% | 11.7% | 56.2µM* | 10.5% | -1.4%
Cc1c(Cl)cccc1NC(=O)Cc1cccs1 | -0.3% | 54.0% | . | 3.3% | 0.0%
SMILES | L3MBTL1 inh | HP1b binding inh | G9a block | BAZ2B inh | JMJD2A Tudor
CCc1ccc(C2C(C#N)=C(N)SC(N)=C2C#N)s1 | -11.8% | 9.5% | 39.8µM* | -14.2% | -32.9%
CC(/C=C1\SC(=S)N(NC(=O)c2ccc(C)cc2)C1=O)=C\c1ccccc1 | -9.7% | -17.7% | ? | ? | ?
Cc1cc(NCCCn2ccnc2)n2c(nc3ccccc32)c1C#N | -17.4% | 42.8% | -1.6%[12.7 µM] | 0.6% | 4.7%[57.1 µM]
Cc1nc2ccc(S(=O)(=O)N(CC(=O)Nc3cccc(Cl)c3)Cc3ccccc3)cc2s1 | . | 31.4% | 16.7%[59 µM] | -2.6% | -25.7%
CCN1CCN(C(=O)c2cnn(-c3cccc(C)c3)c2C2CCN(C(=O)OC(C)(C)C)CC2)CC1 | . | -0.3% | 2.1%[59 µM] | 2.8%[57.1 µM] | -13.9%
COC(=O)N/N=C/c1cc(C)n(-c2ccc(Br)cc2)c1C | -18.2% | ? | . | 44.7µM* | -25.3%
O=C(CN1CCOCC1)Nc1ccc(F)cc1 | . | 69.2% | 17.9% | -16.0% | 6.4%
COc1ccc([C@H]2C=C(C(=O)O)O[C@@H](OCCCCO)C2)cc1 | . | 35.2% | -7.9%[12.7 µM] | ? | 56.2µM*
Cc1cc(C)c(C)c(OCCN2CCOCC2)c1 | . | 27.0% | 79.4µM* | -24.2% | 2.7%
COc1ccc(C(CCN2CCCCC2)c2c(OC)cc(OC)c3c(-c4ccccc4)cc(=O)oc23)cc1 (stereo not given) | . | 1.9% | 13.5%[12.7 µM] | -25.2% | ?
O=C(c1ccc(Cl)c(S(=O)(=O)NCc2ccco2)c1)N1CCN(c2ccccc2F)CC1 | . | -32.4% | -12.0% | -10.2% | 56.2µM*
COc1ccccc1C(=O)NC(=S)N1CCCc2ccccc21 | -18.1% | -10.6% | 10µM* | ? | ?
Cc1cc(C)cc(NC(=O)C(CC(C)C)NC(=O)C2CCCCC2)c1 (stereo not given) | . | 32.1% | 19.0%[59 µM] | 0.3% | -1.0%
CCOc1ccc(N2C(=O)CC(N3CCN(c4ccc(F)cc4)CC3)C2=O)cc1 (stereo not given) | -2.4% | 55.2% | 44.7µM* | -20.9% | -13.7%
C[N+](C)(C)CCCNC(=O)c1ccc(/C=N/O)nc1 | . | 4.0% | ? | 20µM* | 3.98µM*
Cc1nn(-c2ccccc2)c(Cl)c1/C=C1\SC(=S)N(CCCCCC(=O)O)C1=O | -25.7% | ? | 7.7%[12.7 µM] | ? | ?
O=c1c2sc3nc(N4CCOCC4)c4c(c3c2ncn1C(c1ccccc1)c1ccccc1)CCCC4 | . | 45.2% | . | . | 3.1%
CCN(CC)c1ccc(NC(=O)CN2CCN(c3ccc(F)cc3)CC2)cc1 | -26.7% | -16.9% | 8.91µM* | ? | ?
Cc1ccc(C)c(OCCC(=O)OCC(=O)N(C)c2c(N)n(Cc3ccccc3)c(=O)[nH]c2=O)c1 | 0.6% | 3.1% | 0.7% | 11.3% | -14.4%
Cc1cccc(OCC(=O)Nc2cc(S(=O)(=O)N3CCCCC3)ccc2N2CCN(C)CC2)c1 | -28.4% | 3.9%[57 µM] | -19.3% | . | -26.6%
COc1ccc(OCCCn2c(CCNC(=O)C3CCCCC3)nc3ccccc32)cc1 | . | 25.7%[57 µM] | . | . | -13.1%[57.1 µM]
Cc1c(NC(=O)Cc2cccs2)cccc1[N+](=O)[O-] | -24.2% | 30.9% | ? | 50.1µM* | -10.5%[57.1 µM]
